Results published in PubChem BioAssay (Tox21).
Records with an inconclusive call do not appear. Activity calls are given as the source filed them. Unless noted, the call rests on the fitted dose curve.

What was measured:
[1] = Nuclear factor erythroid 2-related factor 2/antioxidant responsive element (Nrf2/ARE) small molecule agonists: qHTS cell viability counter screen in human keratinocytes (AID 1919968; active means well fitted cell-killing curve with a large enough effect in the repeat runs; further: nearly all actives have a fitted effect of over 55% in size; further: potency means the concentration at half of the fitted maximal effect)
In short: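 Stably transfected HaCaT (KeratinoSens), 1,500/well. Test agents in DMSO were applied for 23 h, 37 C/5% CO2. CellTiter-Fluor was incubated 1 h before the fluorescence read.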

[2] = Nuclear factor erythroid 2-related factor 2/antioxidant responsive element (Nrf2/ARE) small molecule agonists: luciferase reporter gene qHTS assay in human keratinocytes (AID 1919969); further: nearly all actives have a fitted effect of over 35% in size; further: potency means the concentration at half of the fitted maximal effect
[3] = target: Gonadotropin-releasing hormone receptor (Homo sapiens) (UniProt P30968); assay: Human gonadotropin-releasing hormone receptor (GnRHR) small molecule agonists, calcium flux assay in GnRHR-HEK293 cells (AID 1920063); further: nearly all actives have a fitted effect of over 35% in size
Chain of Gonadotropin-releasing hormone receptor (Homo sapiens) (P30968 whole entry, looked up): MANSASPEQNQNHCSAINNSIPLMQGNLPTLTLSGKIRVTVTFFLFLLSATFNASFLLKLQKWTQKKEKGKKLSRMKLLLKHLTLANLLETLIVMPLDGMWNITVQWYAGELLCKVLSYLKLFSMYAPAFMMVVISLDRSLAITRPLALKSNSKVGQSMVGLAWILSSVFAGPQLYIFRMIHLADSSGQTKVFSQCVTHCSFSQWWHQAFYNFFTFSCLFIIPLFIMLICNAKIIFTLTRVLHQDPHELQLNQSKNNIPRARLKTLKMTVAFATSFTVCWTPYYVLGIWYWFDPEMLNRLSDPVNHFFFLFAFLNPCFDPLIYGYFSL
In short: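 Stable human GnRHR HEK293 line. 18 h plating, then calcium dye for 1 h at 37 C. Agonist-mode compound addition from DMSO stocks; fluorescence monitored 3 min.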

[4] = G protein-coupled receptor (GPCR) small molecule agonists, calcium flux assay: HEK293 wild type cell line counter screen (AID 1920065)
In short: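 Following 18 h incubation at 37 C/5% CO2, plates got calcium dye for 1 h; compounds, ATP or DMSO were then pinned in and fluorescence followed kinetically (480/540 nm).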

[5] = p53 small molecule agonists, cell-based qHTS assay with human liver microsomes (AID 1963577)
In short: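 Cells carrying a p53-responsive bla reporter were rested 5 h (37 C, 5% CO2) before compound transfer. Human liver microsomes plus NADPH, 0.5 mg/mL final apiece, supplied metabolism during the 16 h 37 C exposure.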

[6] = p53 small molecule agonists, cell-based qHTS assay with rat liver microsomes (AID 1963578)
In short: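 Fluorescence from a beta-lactamase reporter under a p53 response element was measured after cells had been incubated 16 h at 37 C with test compound and rat liver microsomes plus NADPH (0.5 mg/mL final each).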

[7] = p53 small molecule agonists, cell-based qHTS assay with human liver microsomes: qHTS cell viability counter screen (AID 1963579); further: nearly all actives have a fitted effect of over 45% in size; further: potency means the concentration at half of the fitted maximal effect
In short: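 Seed p53RE-bla cells at 4,000 per well; incubate 5 h at 37 C; add compound, human liver microsomes and NADPH; incubate 16 h at 37 C; add CellTiter-Glo; after 30 min at room temperature, read luminescence.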

[8] = p53 small molecule agonists, cell-based qHTS assay: qHTS cell viability counter screen (AID 1963581); further: nearly all actives have a fitted effect of over 45% in size
In short: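 qHTS counter screen: 16 h compound exposure at 37 C of p53RE-bla HCT-116 cells (4,000 per well, seeded 5 h prior), cell viability by ATP luminescence.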

[9] = p53 small molecule agonists, cell-based qHTS assay (AID 1963582; active means well fitted activation curve with a large enough effect in the signal ratio in the repeat runs, not every such curve was filed as active; the % refers to the signal ratio)
In short: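 Measured: fluorescence from cleaved LiveBLAzer substrate. System: p53RE-bla cells, 16 h compound treatment at 37 C, 2 h substrate step at room temperature.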

[10] = target: 5-hydroxytryptamine receptor 2A (Homo sapiens) (UniProt P28223); assay: 5-hydroxytryptamine receptor 2A (HTR2A) small molecule antagonists, cell-based qHTS assay (AID 1963586); further: nearly all actives have a fitted effect of over 45% in size; further: potency means the concentration at half of the fitted maximal effect
Chain of 5-hydroxytryptamine receptor 2A (Homo sapiens) (P28223 whole entry, looked up): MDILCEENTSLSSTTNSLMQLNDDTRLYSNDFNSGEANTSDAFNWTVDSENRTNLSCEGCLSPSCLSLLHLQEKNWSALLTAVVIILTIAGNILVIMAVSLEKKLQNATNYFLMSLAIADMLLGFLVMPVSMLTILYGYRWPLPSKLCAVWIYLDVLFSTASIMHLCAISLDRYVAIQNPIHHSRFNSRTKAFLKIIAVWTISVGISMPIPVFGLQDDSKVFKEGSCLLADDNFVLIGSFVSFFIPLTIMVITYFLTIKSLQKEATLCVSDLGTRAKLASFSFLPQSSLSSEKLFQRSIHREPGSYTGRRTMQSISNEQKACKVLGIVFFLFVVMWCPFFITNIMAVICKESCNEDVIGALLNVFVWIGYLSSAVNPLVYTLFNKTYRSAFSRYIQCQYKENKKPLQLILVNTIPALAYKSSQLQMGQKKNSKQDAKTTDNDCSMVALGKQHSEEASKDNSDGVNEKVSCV
In short: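 CHO cells stably expressing human HTR2A were plated for 18 h at 37 C, then loaded with calcium dye for 1 h. Compounds were preincubated 5 min at room temperature before DOI (4 nM solution) was added. Kinetic fluorescence was read for 3 min.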

[11] = target: 5-hydroxytryptamine receptor 2A (Homo sapiens) (UniProt P28223); assay: 5-hydroxytryptamine receptor 2A (HTR2A) small molecule agonists, cell-based qHTS assay (AID 1963587); further: nearly all actives have a fitted effect of over 30% in size; further: potency means the concentration at half of the fitted maximal effect
In short: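 Kinetic calcium-flux fluorescence (2 min, 1 sec intervals) after compound addition in agonist mode. HTR2A-CHO cells were cultured 18 h, then dye-loaded 1 h at 37 C.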

[12] = target: Muscarinic acetylcholine receptor M1 (Homo sapiens) (UniProt P11229); assay: Cholinergic receptor muscarinic 1 (CHRM1) small molecule antagonists, cell-based qHTS assay (AID 1963588); further: nearly all actives have a fitted effect of over 40% in size; further: potency means the concentration at half of the fitted maximal effect
Chain of Muscarinic acetylcholine receptor M1 (Homo sapiens) (P11229 whole entry, looked up): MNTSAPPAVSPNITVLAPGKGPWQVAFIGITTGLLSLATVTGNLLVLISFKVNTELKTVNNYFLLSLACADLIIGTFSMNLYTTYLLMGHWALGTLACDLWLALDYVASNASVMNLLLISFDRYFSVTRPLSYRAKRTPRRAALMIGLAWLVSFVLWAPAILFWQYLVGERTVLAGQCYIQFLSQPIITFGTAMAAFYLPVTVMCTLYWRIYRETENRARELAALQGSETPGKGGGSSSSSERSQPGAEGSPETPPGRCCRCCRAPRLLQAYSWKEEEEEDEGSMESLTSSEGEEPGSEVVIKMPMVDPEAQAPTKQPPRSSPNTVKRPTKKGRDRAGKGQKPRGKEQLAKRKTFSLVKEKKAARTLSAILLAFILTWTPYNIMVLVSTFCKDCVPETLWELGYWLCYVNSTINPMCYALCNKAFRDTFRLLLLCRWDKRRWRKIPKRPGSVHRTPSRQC
In short: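 Compounds were tested at 15 concentrations in three independent runs. Dye-loaded CHRM1-CHO cells were exposed 5 min at room temperature before stimulation by acetylcholine added at 50nM. Intracellular calcium was read kinetically on FDSS for 3 min.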

[13] = target: Muscarinic acetylcholine receptor M1 (Homo sapiens) (UniProt P11229); assay: Cholinergic receptor muscarinic 1 (CHRM1) small molecule agonists, cell-based qHTS assay (AID 1963589); further: nearly all actives have a fitted effect of over 35% in size
In short: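 Kinetic fluorescence (1 s intervals) of calcium-sensitive dye in human M1 CHO cells after compound addition; cells pre-incubated 18 h at 37 C/5% CO2 and dye-loaded 1 h.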

[14] = cAMP Responsive Elements (CRE) small molecule agonists, cell-based qHTS assay (AID 1963590)
In short: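 Test agents in DMSO were incubated 3 h at 37 C/5% CO2 with CRE-bla HEK 293T cells seeded 18 h earlier; LiveBLAzer B/G FRET substrate was added and read after 2 h at room temperature.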

[15] = cAMP Responsive Elements (CRE) small molecule antagonists, cell-based qHTS assay (AID 1963591; active means well fitted inhibition curve with a large enough effect in the signal ratio in the repeat runs, not every such curve was filed as active; the % refers to the signal ratio)
In short: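 Reporter line CRE-bla HEK 293T in dialyzed-FBS DMEM; cells preincubated 18 h, treated 3 h with compound plus NKH477 (0.25 uM final); LiveBLAzer FRET, 2 h RT.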

[16] = target: Beta-2 adrenergic receptor (Homo sapiens) (UniProt P07550); assay: Adrenergic beta2 receptor (ADRB2) small molecule antagonists, cell-based qHTS assay (AID 1963592); further: series mostly up to about 92 µM; nearly all actives have a fitted effect of over 50% in size
Chain of Beta-2 adrenergic receptor (Homo sapiens) (P07550 whole entry, looked up): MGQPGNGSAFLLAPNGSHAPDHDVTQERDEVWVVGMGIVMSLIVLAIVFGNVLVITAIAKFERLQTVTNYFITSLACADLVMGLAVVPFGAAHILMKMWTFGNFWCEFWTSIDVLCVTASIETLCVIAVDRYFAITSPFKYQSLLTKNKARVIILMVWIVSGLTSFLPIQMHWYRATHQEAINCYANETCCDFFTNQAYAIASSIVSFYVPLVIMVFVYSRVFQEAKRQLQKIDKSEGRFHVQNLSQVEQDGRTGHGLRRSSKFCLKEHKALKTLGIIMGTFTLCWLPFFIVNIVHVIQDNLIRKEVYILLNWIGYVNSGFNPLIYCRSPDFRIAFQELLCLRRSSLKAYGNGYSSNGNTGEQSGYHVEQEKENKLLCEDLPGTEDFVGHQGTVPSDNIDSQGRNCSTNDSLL
In short: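 Assay format: CHO-ADRB2 cells, 18-20hr seeding at 37C/5% CO2, then compound plus 1nM isoproterenol agonist mix for 0.5hr RT. Homogeneous time-resolved fluorescence cAMP detection after 1hr, expressed as 665/615 nm ratio.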

[17] = target: D(2) dopamine receptor (Homo sapiens) (UniProt P14416); assay: Dopamine D2 receptor (DRD2) small molecule antagonists, cell-based qHTS assay (AID 1963595; active means well fitted inhibition curve with a large enough effect in the signal ratio in the repeat runs, with a control signal flat; the % refers to the signal ratio)
Chain of D(2) dopamine receptor (Homo sapiens) (P14416 whole entry, looked up): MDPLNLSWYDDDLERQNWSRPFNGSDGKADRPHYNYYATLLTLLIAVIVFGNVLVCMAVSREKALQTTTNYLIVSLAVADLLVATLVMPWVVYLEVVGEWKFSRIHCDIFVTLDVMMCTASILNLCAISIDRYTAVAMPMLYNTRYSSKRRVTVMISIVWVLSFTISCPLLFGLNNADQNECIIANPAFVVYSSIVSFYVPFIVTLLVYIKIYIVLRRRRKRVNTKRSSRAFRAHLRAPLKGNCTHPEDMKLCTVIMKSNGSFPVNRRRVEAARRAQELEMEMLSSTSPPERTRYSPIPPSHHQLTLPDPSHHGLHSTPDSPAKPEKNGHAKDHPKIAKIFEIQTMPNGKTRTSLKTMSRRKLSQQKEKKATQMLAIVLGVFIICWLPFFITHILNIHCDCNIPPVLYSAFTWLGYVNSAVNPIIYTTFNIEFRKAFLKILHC
In short: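 Cells were plated and grown for 24 h at 37 °C. Ro20-1724 (0.1 mM final) went in first, then compound for 10 min. NKH477 (200 nM) with quinpirole (12 nM) followed for 30 min at RT, then HTRF detection reagents for 1 h.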

[18] = p53 small molecule agonists, cell-based qHTS assay with rat liver microsomes: qHTS cell viability counter screen (AID 1963580); further: nearly all actives have a fitted effect of over 45% in size
In short: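 Rat liver microsome (0.5 mg/mL final) and NADPH (0.5 mg/mL final) co-incubation with compounds for 16 h at 37 C on HCT-116 p53RE-bla cells; cytotoxicity taken from intracellular ATP luminescence.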

[19] = target: Beta-2 adrenergic receptor (Homo sapiens) (UniProt P07550); assay: Adrenergic beta2 receptor (ADRB2) small molecule agonists, cell-based qHTS assay (AID 1963593);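 further: CHO cells stably overexpressing human ADRB2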
In short: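 CHO cells stably over-expressing ADRB2 were plated overnight at 37C, then dosed with compounds plus a stimulation mix containing 100uM IBMX and 25uM Ro-20-1724 for 0.5hr at room temperature. cAMP was measured by HTRF competition, 1hr.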

[20] = target: D(2) dopamine receptor (Homo sapiens) (UniProt P14416); assay: Dopamine D2 receptor (DRD2) small molecule agonists, cell-based qHTS assay (AID 1963594); further: nearly all actives have a fitted effect of over 35% in size
In short: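 cAMP accumulation in DRD2-HEK293 cells measured by HTRF after 1 h detection; compounds added 10 min before NKH477 (200nM […]) forskolin-analogue stimulation, 30 min at room temperature, with Ro20-1724 present at 0.1 mM final.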
On the % scale 0 is the no-effect control and ±100 the full control effect.

ClC1=C(Cl)C1(Cl)Cl
inactive: Potency [1] | Potency [2] | Potency [3] | outcome [4] | Potency [5] | Potency [6] | Potency [7] | Potency [8] | Potency [9] | Potency [10] | Potency [11] | Potency [12] | Potency [13] | Potency [14] | Potency [15] | Potency [16] | Potency [17]

Clc1cc(Cl)cc(Cl)c1
inactive: Potency [1] | Potency [2] | Potency [3] | outcome [4] | Potency [5] | Potency [6] | Potency [18] | Potency [8] | Potency [9] | Potency [11] | Potency [12] | Potency [13] | Potency [14] | Potency [15] | Potency [16] | Potency [19] | Potency [20] | Potency [17]

NS(=O)(=O)c1ccc(Cl)c(S(N)(=O)=O)c1
inactive: Potency [1] | Potency [2] | Potency [3] | outcome [4] | Potency [5] | Potency [6] | Potency [7] | Potency [18] | Potency [8] | Potency [10] | Potency [11] | Potency [13] | Potency [14] | Potency [16] | Potency [19] | Potency [20] | Potency [17]

CCC(=O)O[C@]1(C(=O)SCF)[C@H](C)C[C@H]2[C@@H]3C[C@H](F)C4=CC(=O)C=C[C@]4(C)[C@@]3(F)[C@@H](O)C[C@@]21C
inactive: Potency [1] | Potency [2] | Potency [3] | outcome [4] | Potency [5] | Potency [6] | Potency [18] | Potency [8] | Potency [10] | Potency [11] | Potency [12] | Potency [13] | Potency [16] | Potency [20] | Potency [17]

NS(=O)(=O)c1cc2c(cc1C(F)(F)F)NCNS2(=O)=O
inactive: Potency [1] | Potency [2] | Potency [3] | outcome [4] | Potency [5] | Potency [6] | Potency [7] | Potency [18] | Potency [9] | Potency [10] | Potency [11] | Potency [12] | Potency [14] | Potency [15] | Potency [16] | Potency [20] | Potency [17]

OCC(F)(F)F
inactive: Potency [1] | Potency [2] | Potency [3] | outcome [4] | Potency [5] | Potency [6] | Potency [18] | Potency [9] | Potency [10] | Potency [11] | Potency [12] | Potency [13] | Potency [14] | Potency [15] | Potency [16] | Potency [20] | Potency [17]
active: Potency [7] 38.3 µM

CC(C)C[C@@H](N)C(=O)O
inactive: activity change, negative = cytotoxicity [1] 2.62% [at 19 µM] | activity, positive = activation [2] -3.08% [at 19 µM] | activity change [3] 0.203% [at 11.8 µM, stronger effect = higher value] | activation [4] -0.27% [at 11.8 µM] | activation [5] -1.67% [at 13.5 µM] | activation [6] -1.65% [at 13.6 µM] | activity change, negative = cytotoxicity [18] -0.234% [at 13.5 µM] | activity change, negative = cytotoxicity [8] -2.8% [at 13.5 µM] | activation [9] -0.189% [at 13.5 µM] | activation [11] 2.38% [at 15.9 µM] | activity, negative = inhibition [12] 0.917% [at 12.6 µM] | activation [13] 10.1% [at 15.8 µM] | activation [14] 0.0359% [at 19 µM] | activity change, negative = inhibition [15] -5.02% [at 18.9 µM] | activity change, negative = inhibition [16] 9.37% [at 19 µM] | Potency [19] | activation [20] 5.36% [at 19 µM] | activity change, negative = inhibition [17] 4.57% [at 18.9 µM]

NC1CCN(c2cccc(Cl)n2)CC1
inactive: Potency [1] | Potency [2] | Potency [3] | outcome [4] | Potency [5] | Potency [6] | Potency [18] | Potency [8] | Potency [9] | Potency [12] | Potency [13] | Potency [14] | Potency [15] | Potency [16] | Potency [20] | Potency [17]
active: Potency [10] 0.41 µM | Potency [11] 0.268 µM

CCCCC(CC)CN1C(=O)C2C3C=CC(C3)C2C1=O (centres undefined)
inactive: Potency [1] | Potency [3] | outcome [4] | Potency [5] | Potency [6] | Potency [18] | Potency [8] | Potency [10] | Potency [11] | Potency [13] | Potency [16] | Potency [19] | Potency [20] | Potency [17]
active: Potency [2] 54.5 µM

NS(=O)(=O)c1cc(-c2nn[nH]n2)c(NCc2cccs2)cc1Cl
inactive: Potency [1] | Potency [2] | Potency [3] | outcome [4] | Potency [5] | Potency [6] | Potency [7] | Potency [18] | Potency [9] | Potency [10] | Potency [11] | Potency [12] | Potency [13] | Potency [14] | Potency [15] | Potency [16] | Potency [19] | Potency [20]

CCN1CCCC1CNC(=O)c1cc(S(=O)(=O)CC)c(N)cc1OC (centres undefined)
inactive: Potency [1] | Potency [2] | Potency [3] | outcome [4] | Potency [5] | Potency [6] | Potency [7] | Potency [18] | Potency [9] | Potency [11] | Potency [12] | Potency [13] | Potency [14] | Potency [16] | Potency [19]

Clc1ccc(C(Cn2ccnc2)OCc2c(Cl)cccc2Cl)c(Cl)c1 (centres undefined)
active: Potency [1] 23.7 µM | Potency [2] 11.9 µM | Potency [12] 11.6 µM
inactive: Potency [3] | outcome [4] | Potency [5] | Potency [6] | Potency [7] | Potency [18] | Potency [13] | Potency [14] | Potency [16] | Potency [19] | Potency [20] | Potency [17]

CC1=CC(=O)CC(C)(C)C1(O)/C=C/C(C)=C\C(=O)O (centres undefined)
inactive: Potency [1] | Potency [2] | Potency [3] | outcome [4] | Potency [5] | Potency [6] | Potency [18] | Potency [8] | Potency [9] | Potency [10] | Potency [12] | Potency [13] | Potency [14] | Potency [16] | Potency [20] | Potency [17]

CCOC(=O)[C@H](O)[C@@H](O)C(=O)OCC
inactive: Potency [1] | Potency [2] | Potency [3] | outcome [4] | Potency [5] | Potency [6] | Potency [7] | Potency [8] | Potency [9] | Potency [12] | Potency [13] | Potency [14] | Potency [15] | Potency [16] | Potency [19] | Potency [20] | Potency [17]
